Test results reported in PubChem BioAssay (NCATS).
Inconclusive results are not listed. Unmarked numbers belong to inactive results. Calls of active or inactive are those of the source. The call rests on the fitted dose curve; in most records, active means well fitted inhibition curve with a large enough effect; inconclusive means small, poorly fitted or top-dose-only effect; inactive means flat fitted curve, though single readings scatter.

Experiment: P-glycoprotein substrates identified in KB-8-5-11 adenocarcinoma cell line, qHTS therapeutic library screen (AID 1346987); further: nearly all actives have a fitted effect of over 65% in size
Settings: KB-8-5-11 (P-gp overexpressing) viability, CellTiter-Glo, 72 h; series mostly up to 44.5 µM; activity change, negative = cytotoxicity: at the top concentration
Outline: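 Compounds are pinned in dose-response onto KB-8-5-11 cells (500 cells/well, colchicine-free medium) and left 72 h at 37 degree C. CellTiter-Glo luminescence then yields AC50 values.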
On the % scale 0 is the no-effect control and ±100 the full control effect; potency means the concentration at half of the fitted maximal effect.

Compound	outcome	activity change, negative = cytotoxicity	Potency
Cc1cc(C)nc(NS(=O)(=O)c2ccc(NC(=S)NC(=O)COc3ccc(Br)cc3Cl)cc2)n1	inactive	–	–
C/C=C1\[C@H](OC2OC(COC3OC(CO)C(O)C(O)C3O)C(O)C(O)C2O)OC=C(C(=O)OC)[C@H]1CC(=O)OCCc1ccc(O)cc1 (stereo partly specified)	–	1.76% [at 17.3 µM]	–
COc1c2c(c(C)c3c1C(=O)OC3)OC1(C)CC(O)C34OC(OC)(CC(OC(C)=O)C3(C)C1C2)OC4(C)C (stereo unspecified)	–	7.36% [at 17.3 µM]	–
O=C(O)/C=C/c1ccc(-c2ccc(O)c(C34CC5CC(CC(C5)C3)C4)c2)cc1	–	–	0.58 µM (active)
O=C(c1ccccc1)c1ccc2nc(NC(=O)c3csc(C4CCN(c5ncnc6ccsc56)CC4)n3)[nH]c2c1	–	–	5.8 µM (active)
CC1OC2OC(=O)C3(C)CC4=C(CO)C5=C(CC(=O)C4(C)C(C1=O)C23)C(C)(C)OC(=O)C5 (stereo unspecified)	–	-11% [at 17.3 µM]	–
N#Cc1ccc(C(=O)N2CCC3(CC2)N=C(N)c2c(F)ccc(F)c2N3)cn1	–	-9.09%	–
COc1cc2nc(N3CCC(N4CCCCC4)CC3)nc(NC3CCCCCC3)c2cc1OC	–	–	5.17 µM (active)
COC(=O)N1CCC(n2ncc3c(N4CCOCC4)nc(-c4ccc(NC(=O)Nc5ccc(CO)cc5)cc4)nc32)CC1	–	–	2.59 µM (active)
COc1cc2ncnc(Nc3cccc(Cl)c3F)c2cc1OC(=O)N1CCN(C)C[C@H]1C	–	–	inactive
C[C@@H]1CC[C@]2(C(=O)O)CC[C@]3(C)C(=CCC4[C@@]5(C)C[C@@H](O)[C@H](O)[C@@](C)(CO)C5CC[C@]43C)C2[C@]1(C)O (stereo partly specified)	–	0.128% [at 17.3 µM]	–
